Experimental data reported in PubChem BioAssay (NCI).
The panel holds about 83,000 compounds, 20% with a hit somewhere; the sample as a whole holds those more often.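 Interpretation: 100, growth as untreated; towards 0, rising growth inhibition; 0, no net growth; 0 to -100, cell death. Compounds scoring below 10 were considered active.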 Values without a mark were called inactive. Activity calls are given as the source filed them.

Experiments:
Assay in all cases: NCI-60 one-dose screen, 48 h (100 = growth as untreated, 0 = no growth, -100 = all killed)
Settings in all cases: 10 µM unless noted
SK-MEL-2 melanoma = test system: SK-MEL-2 melanoma
EKVX NSCLC = test system: EKVX NSCLC
SN12C renal = test system: SN12C renal
UO-31 renal = test system: UO-31 renal
ACHN renal = test system: ACHN renal
CAKI-1 renal = test system: CAKI-1 renal
A498 renal = test system: A498 renal
CCRF-CEM leukemia = test system: CCRF-CEM leukemia
MOLT-4 leukemia = test system: MOLT-4 leukemia
RPMI-8226 leukemia = test system: RPMI-8226 leukemia
OVCAR-8 ovarian = test system: OVCAR-8 ovarian
OVCAR-5 ovarian = test system: OVCAR-5 ovarian
OVCAR-4 ovarian = test system: OVCAR-4 ovarian
SK-OV-3 ovarian = test system: SK-OV-3 ovarian
IGROV1 ovarian = test system: IGROV1 ovarian
OVCAR-3 ovarian = test system: OVCAR-3 ovarian
HS 578T breast = test system: HS 578T breast
NCI/ADR-RES ovarian = test system: NCI/ADR-RES ovarian
SR leukemia = test system: SR leukemia
TK-10 renal = test system: TK-10 renal

SMILES	growth (SK-MEL-2 melanoma)	growth (EKVX NSCLC)	growth (SN12C renal)	growth (UO-31 renal)	growth (ACHN renal)	growth (CAKI-1 renal)	growth (A498 renal)	growth (CCRF-CEM leukemia)	growth (MOLT-4 leukemia)	growth (RPMI-8226 leukemia)	growth (OVCAR-8 ovarian)	growth (OVCAR-5 ovarian)	growth (OVCAR-4 ovarian)	growth (SK-OV-3 ovarian)	growth (IGROV1 ovarian)	growth (OVCAR-3 ovarian)	growth (HS 578T breast)	growth (NCI/ADR-RES ovarian)	growth (SR leukemia)	growth (TK-10 renal)
O=C1CCC2=C3C4CCCCC4C(=O)C4CCCC(OC2C1)C34 (stereo not drawn)	3.05% (active)	97.2%	14.1%	-43.5% (active)	-23.3% (active)	-27.2% (active)	104%	15.6%	7.03% (active)	-4.93% (active)	6.21% (active)	108%	22.1%	78.4%	-2.77% (active)	-28.8% (active)	26.5%	3.01% (active)	–	–
COCCc1ccc(OCC(O)CNC(C)C)cc1 (stereo not drawn)	108%	96%	109%	79.4%	108%	96.4%	103%	96%	91.4%	98.1%	101%	110%	98.8%	106%	104%	118%	101%	105%	–	–
CC(CN1CCCCC1)C(=O)c1ccccc1 (stereo not drawn)	102%	104%	105%	92.4%	107%	101%	84%	–	–	78%	102%	101%	114%	106%	109%	109%	103%	108%	97.3%	–
Oc1ccc(CN2CCC(N3CCOCC3)CC2)c2cccnc12	-6.57% (active)	59.4%	11.8%	14.5%	12.8%	43.2%	71.1%	22.4%	–	7.8% (active)	19%	48.8%	30.9%	36.1%	34.9%	29.9%	24.4%	48.3%	–	–
N#Cc1c(N)nc(NCCO)nc1-c1ccc(F)cc1	108%	89.9%	103%	92.8%	100%	95.9%	89.1%	112%	–	94.1%	99.7%	105%	95.6%	84.9%	102%	110%	92.5%	105%	99.3%	–
Cc1c(C)c2c(c(C)c1OCC(=O)O)CC[C@@](C)(CCC[C@@H](C)CCC[C@@H](C)CCCC(C)C)O2	-26.6% [50 µM] (active)	32.3% [50 µM]	-32.3% [50 µM] (active)	32.6% [50 µM]	-31.9% [50 µM] (active)	7.85% [50 µM] (active)	-37.5% [50 µM] (active)	–	-1.22% [50 µM] (active)	-39.4% [50 µM] (active)	-9.97% [50 µM] (active)	25.5% [50 µM]	45.9% [50 µM]	53.3% [50 µM]	1.82% [50 µM] (active)	-67.3% [50 µM] (active)	23% [50 µM]	-28.2% [50 µM] (active)	0.521% [50 µM] (active)	–
Cc1c(Cl)cc(-n2c(=O)c3ccccc3c3ccccc3c2=O)cc1Cl	98.3%	97%	85.2%	–	101%	80.9%	141%	97.9%	95.5%	91.8%	105%	101%	104%	98.4%	86.7%	127%	99.3%	102%	–	111%
Cc1ccc2c(c1)Sc1c(ccc3ccccc13)N2	116%	72.8%	81.8%	60.1%	64.5%	73.4%	91.7%	67.6%	32.4%	50.4%	72.3%	109%	73.5%	73.1%	42.3%	70.8%	66.4%	57.3%	–	–
COc1ccc(-c2nc(SCCC(C)C)nc(N/N=C\c3ccccc3O)c2C#N)cc1	103%	101%	81.2%	86.7%	73.5%	73.9%	95.8%	66.3%	–	–	75.4%	99.7%	4.04% (active)	87.6%	86.7%	78.8%	63.2%	84.2%	–	–
